Data taken from the supplement of paper PMC10646978.
± gives the standard deviation.

What follows are molecules tested on RAW-Dual (murine macrophage reporter line) (assay: IRF reporter (Lucia luciferase) activity fold change vs agonist alone; higher = enhanced IRF activity). Conditions: modulator concentration 10 µM; agonist: 3'3'-cGAMP 10 ug/mL.
Outline: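 Overnight stimulation with a PRR agonist followed pre-incubation for 1 hour at 37 °C with compound at 10 μM final. This was done in RAW-Dual murine macrophage reporter cells seeded at 50 000 per well in 384-well plates. NF-κB (SEAP, QUANTI-Blue absorbance at 620 nm) and IRF (Lucia luciferase, QUANTI-Luc luminescence) were read from the supernatant. Each reporter's fold change relative to the mean agonist-only control on the same plate was averaged over replicate plates.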
`Nc1ncnc2c1ncn2C1OC(COP(=O)(O)O)C(O)C1O` (stereo not given) gave an IRF reporter of 1.44 ± 0.052. `CC1=C(C(=O)OCC(F)(F)C(F)(F)F)C(c2ccccc2)NC(=O)N1` (stereo not given) gave an IRF reporter of 1.31 ± 0.05. `O=C(Cn1cc(S(=O)(=O)c2ccc(F)cc2)c2ccccc21)N1CCCCCC1` showed an IRF reporter of 0.847 ± 0.071. Work on `Cc1ccc(Nc2cc(N3CCCCC3)c(N)c3c2C(=O)c2ccccc2C3=O)cc1` yielded an IRF reporter of 1 ± 0.057. In the case of `COc1cccc(-c2cc(C(=O)N3CCC(Oc4cc(C)n(C)c(=O)c4)CC3)n(C)n2)c1`, the IRF reporter is reported as 0.991 ± 0.059. In the case of `O=C(COc1cccc2ccccc12)NCc1ccncc1`, the IRF reporter is reported as 0.981 ± 0.052. For `N#Cc1nc(-c2ccc(COc3ccc(Cl)cc3)o2)oc1N1CCCCC1`, the IRF reporter was 1.21 ± 0.047. Work on `Brc1ccc(CN2C3=NCCCN3c3ccccc32)cc1.Cl` yielded an IRF reporter of 0.735 ± 0.089. `CN1CCN(CCC=C2c3ccccc3Sc3ccc(S(=O)(=O)N(C)C)cc32)CC1` gave an IRF reporter of 0.856 ± 0.057. With `NC[C@@H]1O[C@H](O[C@@H]2[C@@H](CO)OC(O[C@@H]3[C@@H](O)[C@H](N)C[C@H](N)[C@H]3O[C@H]3O[C@H](CN)[C@@H](O)[C@H](O)[C@H]3N)[C@@H]2O)[C@H](N)[C@@H](O)[C@@H]1O.O=S(=O)(O)O` (stereo not given in full) the IRF reporter was 0.908 ± 0.09. `COc1cc2nc(N3CCN(C(=O)C4COc5ccccc5O4)CC3)nc(N)c2cc1OC` (stereo not given) [Prestw-858] showed an IRF reporter of 0.248 ± 0.012. With `Cc1ncn(CC(=O)N2CC(Oc3cccc(C(F)(F)F)n3)C2)c(=O)c1C` the IRF reporter was 0.83 ± 0.12. Work on `COc1ccccc1C1C(C(C)=O)=C(O)C(=O)N1CCN(C)C` (stereo not given) yielded an IRF reporter of 0.958 ± 0.032. With `O=C(Nc1ccc(Cl)cc1)C(Sc1ccccc1)c1ccccc1` (stereo not given) the IRF reporter was 0.989 ± 0.037. With `CC=CCn1c(=O)c2c(nc3n2CC(C(C)(C)C)=NN3)n(C)c1=O` the IRF reporter was 1 ± 0.026.
